Data: PubChem BioAssay (NCATS)
Records with an inconclusive call do not appear. Calls of active or inactive are those of the source. Calls come from the whole dose curve; as a rule, active = well fitted cell-killing curve with a large enough effect; inconclusive = small, poorly fitted or top-dose-only effect, or effect the other way; inactive = no such curve, though single readings can be large or run the other way.

assay: Quantitative High-Throughput drug screen in 47 multiple myeloma cell lines against the NCATS MIPE library collection: OCIMY7_PLB cell viability assay (AID 1918987); settings: OCI-MY7 myeloma viability, CellTiter-Glo ATP, 48 h; viability (% of DMSO): at 45.8 µM (top of the series); note: nearly all actives have a fitted effect of over 65% in size
Method in brief: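 ATP-based luminescence (CellTiter-Glo, 5 min RT incubation) quantified surviving cells following two days' treatment with MIPE 4.0 agents at 37 °C, 5% CO2.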
Potency is the fitted concentration of half-maximal effect.

Structure (SMILES) | Potency
CC[C@H](NC(=O)[C@H](C)NC)C(=O)N1C[C@@H](O)C[C@H]1Cc1c(-c2[nH]c3cc(F)ccc3c2C[C@H]2C[C@H](O)CN2C(=O)[C@H](CC)NC(=O)[C@H](C)NC)[nH]c2cc(F)ccc12 | 1.87 µM (active)
Cc1ccccc1-n1c(Cn2nc(-c3cccc(O)c3)c3c(N)ncnc32)nc2cccc(C)c2c1=O | 2.96 µM (active)
Cc1ccc2c(=O)c3cccc(CC(=O)O)c3oc2c1C | 26.4 µM (active)
Cc1[nH]c(C=C2C(=O)Nc3ccc(S(=O)(=O)N(C)c4cccc(Cl)c4)cc32)c(C)c1C(=O)N1CCN(C)CC1 | 18.7 µM (active)
O=C(Nc1ccc(OC(F)(F)F)cc1)c1sccc1NCc1ccnc2ccccc12 | 16.6 µM (active)
CN1c2ccccc2C(=O)N2CCc3c([nH]c4ccccc34)C21 (stereo not given) | 20.9 µM (active)
O=C(NC[C@H](O)CO)c1ccncc1Nc1ccc(I)cc1F | 0.209 µM (active)
CCOC(=O)N1CCN([N+]([O-])=NOc2cc(ON=[N+]([O-])N3CCN(C(=O)OCC)CC3)c([N+](=O)[O-])cc2[N+](=O)[O-])CC1 | 2.96 µM (active)
COc1ccc(Cn2ccc3ccc(C(=O)NO)cc32)cc1 | 9.35 µM (active)
CC1(COc2ccc3c(c2)ncn3-c2ccc3cccc(N4CCC(N)CC4)c3n2)COC1 | 0.059 µM (active)
